# Source: PMC12864922, “TDP-43 directly inhibits mRNA accumulation in neurites through modulation of mRNA stability”
# The full ranking holds about 9,900 sequences; the median of “r (bound/input frequency ratio)” is about 0.7, and the highest 2% start at about 6.5. This is one part of a sample in which the highest values are shown more often than they occur.
# B1: ENSMUSG00000031028.648|Tub (ssRNA)
# RNA: GGGAGUUCUACAGUCCGACGAUCGCUUCGAUAUCCGCAUGCUACCAGGUAGAGCAGAUGAGGCUGAAAUGUAGAGUGUUCUAUAGAGCAUCUCAGUAGCAUAGAAGGAGAAGCCCAGCUCCAACCUCCUGGACCCCAUACUGGUGACCAGCUUGGUGAGGACAGGCAAAAUUUCUCUAGCUGAGAGCACACUUAGCCAGUUUUCACGCCUAGAACAUAUAUGUCGAUUUGCACAUGAUUGUCUUUUCCUAUUUUGGAGUGGUCAGACAUUUUAUUUUUGUUCAAAAUUAUCUGGAGUUUUAGACUCUUGCGGUCGCACUAGUGUGGAAUUCUCGGGUGUCAAGG
# B2: ENSMUSG00000032194.138|Kank2 (ssRNA)
# RNA: GGGAGUUCUACAGUCCGACGAUCGCUUCGAUAUCCGCAUGCUAUGACUUGGAAAUGACCAACUUACAAGAAGUUAUGCUGACCUCCCUGUUCCCCACGGGGAGUGCUUGGCAGAGGAGACUACUUCUAGAAAUACUUUCAGACCUACAGACAAAAAAGAAAAAAGGCCAUUCCGGAGUGACUCCCAGCAUCACAGCCCAGAACCUCCUCCUCAAAGGAGAGUAAACAGAGACUGUGAUACUGACCAAGUACAGGCGCUCGCUAUGAAGCCCAUAUGUUCCUGAUUAAGAGCUGGCUGGCCUCACUCUUGCGGUCGCACUAGUGUGGAAUUCUCGGGUGUCAAGG
# B3: ENSMUSG00000061578.1543|Ksr2 (ssRNA)
# RNA: GGGAGUUCUACAGUCCGACGAUCGCUUCGAUAUCCGCAUGCUACACUAUGUAUAUUUGUAUAGAUCAUUUAUAAAGUUUUCUACACUUCUCAAAAAAAAAAAUAUUUCUAACCUUGGCUGUUGGACAGUCUGUGAGCCUGUGAGCCGGCAAGCCUGUUGUUUCUUGUGUUUAGUGCAAUGUUAGUGAGAAUCCAGUGUCUGAGUUAUUAAUGCCAAUAAAGAAUUUGAGAAUUACUGCAUCCGCUGCUGUCACUCCAGGUCAGAACUCUGCUGUUGUCUGUUGGAUGGAAGGAAGCUCCAGAGCUCUUGCGGUCGCACUAGUGUGGAAUUCUCGGGUGUCAAGG
# B4: ENSMUSG00000058297.242|Spock2|105:111;209:217;228:260 (ssRNA)
# RNA: GGGAGUUCUACAGUCCGACGAUCGCUUCGAUAUCCGCAUGCUAAGGGGACCACACUGAGCAGCUAGGCCCUGAUGCCAUGCCUCAGCACGCCCUCAGACCUCCAGGCCGGGUGGAAGGGGCUUUUACCCAGAUGUCCUGUGGGGUUUACACACACUAUUGCUCCCCACUUCCCCCUCUCAAAGGAAAUUUCCUUGAUAUAUUUGAUGAAGAAUUCCUUACCUGGGCCUCUGAUACCCUUUGGUACGCGUACCACACACACGCGCGUAUACCACACACACACACACACACACACACACACACACCUCUUGCGGUCGCACUAGUGUGGAAUUCUCGGGUGUCAAGG
# B5: ENSMUSG00000058297.246|Spock2 (ssRNA)
# RNA: GGGAGUUCUACAGUCCGACGAUCGCUUCGAUAUCCGCAUGCUACCCUGAUGCCAUGCCUCAGCACGCCCUCAGACCUCCAGGCCGGGUGGAAGGGGCUUUUACCCAGAUGUCCUGUGGGGUUUUGUGUGUCUAUUGCUCCCCACUUCCCCCUCUCAAAGGAAAUUUCCUUGAUAUAUUUGAUGAAGAAUUCCUUACCUGGGCCUCUGAUACCCUUUGGUACGCGUACGUGUGUGUGGCGCGUAUACGUGUGUGUGUGUGUGUGUGUGUGUGUGUGUGUGUGUGUGUGUGAGAGAGAGAGAGAGCUCUUGCGGUCGCACUAGUGUGGAAUUCUCGGGUGUCAAGG
# B6: ENSMUSG00000058297.244|Spock2 (ssRNA)
# RNA: GGGAGUUCUACAGUCCGACGAUCGCUUCGAUAUCCGCAUGCUAUGAGCAGCUAGGCCCUGAUGCCAUGCCUCAGCACGCCCUCAGACCUCCAGGCCGGGUGGAAGGGGCUUUUACCCAGAUGUCCUGUGGGGUUUUGUGUGUCUAUUGCUCCCCACUUCCCCCUCUCAAAGGAAAUUUCCUUGAUAUAUUUGAUGAAGAAUUCCUUACCUGGGCCUCUGAUACCCUUUGGUACGCGUACGUGUGUGUGGCGCGUAUACGUGUGUGUGUGUGUGUGUGUGUGUGUGUGUGUGUGUGUGUGUGAGCUCUUGCGGUCGCACUAGUGUGGAAUUCUCGGGUGUCAAGG
# B7: ENSMUSG00000058297.239|Spock2 (ssRNA)
# RNA: GGGAGUUCUACAGUCCGACGAUCGCUUCGAUAUCCGCAUGCUAGAACGGUGUAUCUAUCAGAGGGGACCACACUGAGCAGCUAGGCCCUGAUGCCAUGCCUCAGCACGCCCUCAGACCUCCAGGCCGGGUGGAAGGGGCUUUUACCCAGAUGUCCUGUGGGGUUUUGUGUGUCUAUUGCUCCCCACUUCCCCCUCUCAAAGGAAAUUUCCUUGAUAUAUUUGAUGAAGAAUUCCUUACCUGGGCCUCUGAUACCCUUUGGUACGCGUACGUGUGUGUGGCGCGUAUACGUGUGUGUGUGUGUGCUCUUGCGGUCGCACUAGUGUGGAAUUCUCGGGUGUCAAGG
# B8: ENSMUSG00000058297.245|Spock2 (ssRNA)
# RNA: GGGAGUUCUACAGUCCGACGAUCGCUUCGAUAUCCGCAUGCUAGCUAGGCCCUGAUGCCAUGCCUCAGCACGCCCUCAGACCUCCAGGCCGGGUGGAAGGGGCUUUUACCCAGAUGUCCUGUGGGGUUUUGUGUGUCUAUUGCUCCCCACUUCCCCCUCUCAAAGGAAAUUUCCUUGAUAUAUUUGAUGAAGAAUUCCUUACCUGGGCCUCUGAUACCCUUUGGUACGCGUACGUGUGUGUGGCGCGUAUACGUGUGUGUGUGUGUGUGUGUGUGUGUGUGUGUGUGUGUGUGUGAGAGAGAGCUCUUGCGGUCGCACUAGUGUGGAAUUCUCGGGUGUCAAGG
# B9: ENSMUSG00000058297.243|Spock2 (ssRNA)
# RNA: GGGAGUUCUACAGUCCGACGAUCGCUUCGAUAUCCGCAUGCUACCACACUGAGCAGCUAGGCCCUGAUGCCAUGCCUCAGCACGCCCUCAGACCUCCAGGCCGGGUGGAAGGGGCUUUUACCCAGAUGUCCUGUGGGGUUUUGUGUGUCUAUUGCUCCCCACUUCCCCCUCUCAAAGGAAAUUUCCUUGAUAUAUUUGAUGAAGAAUUCCUUACCUGGGCCUCUGAUACCCUUUGGUACGCGUACGUGUGUGUGGCGCGUAUACGUGUGUGUGUGUGUGUGUGUGUGUGUGUGUGUGUGUGUGCUCUUGCGGUCGCACUAGUGUGGAAUUCUCGGGUGUCAAGG
# B10: ENSMUSG00000058297.240|Spock2 (ssRNA)
# RNA: GGGAGUUCUACAGUCCGACGAUCGCUUCGAUAUCCGCAUGCUAUGUAUCUAUCAGAGGGGACCACACUGAGCAGCUAGGCCCUGAUGCCAUGCCUCAGCACGCCCUCAGACCUCCAGGCCGGGUGGAAGGGGCUUUUACCCAGAUGUCCUGUGGGGUUUUGUGUGUCUAUUGCUCCCCACUUCCCCCUCUCAAAGGAAAUUUCCUUGAUAUAUUUGAUGAAGAAUUCCUUACCUGGGCCUCUGAUACCCUUUGGUACGCGUACGUGUGUGUGGCGCGUAUACGUGUGUGUGUGUGUGUGUGUGCUCUUGCGGUCGCACUAGUGUGGAAUUCUCGGGUGUCAAGG
# B11: ENSMUSG00000058297.242|Spock2 (ssRNA)
# RNA: GGGAGUUCUACAGUCCGACGAUCGCUUCGAUAUCCGCAUGCUAAGGGGACCACACUGAGCAGCUAGGCCCUGAUGCCAUGCCUCAGCACGCCCUCAGACCUCCAGGCCGGGUGGAAGGGGCUUUUACCCAGAUGUCCUGUGGGGUUUUGUGUGUCUAUUGCUCCCCACUUCCCCCUCUCAAAGGAAAUUUCCUUGAUAUAUUUGAUGAAGAAUUCCUUACCUGGGCCUCUGAUACCCUUUGGUACGCGUACGUGUGUGUGGCGCGUAUACGUGUGUGUGUGUGUGUGUGUGUGUGUGUGUGUGCUCUUGCGGUCGCACUAGUGUGGAAUUCUCGGGUGUCAAGG
# B12: ENSMUSG00000058297.241|Spock2 (ssRNA)
# RNA: GGGAGUUCUACAGUCCGACGAUCGCUUCGAUAUCCGCAUGCUAUAUCAGAGGGGACCACACUGAGCAGCUAGGCCCUGAUGCCAUGCCUCAGCACGCCCUCAGACCUCCAGGCCGGGUGGAAGGGGCUUUUACCCAGAUGUCCUGUGGGGUUUUGUGUGUCUAUUGCUCCCCACUUCCCCCUCUCAAAGGAAAUUUCCUUGAUAUAUUUGAUGAAGAAUUCCUUACCUGGGCCUCUGAUACCCUUUGGUACGCGUACGUGUGUGUGGCGCGUAUACGUGUGUGUGUGUGUGUGUGUGUGUGUGCUCUUGCGGUCGCACUAGUGUGGAAUUCUCGGGUGUCAAGG
# Target: TDP-43 (Homo sapiens, UniProt Q13148 1-414)
# Sequence (Q13148 whole entry): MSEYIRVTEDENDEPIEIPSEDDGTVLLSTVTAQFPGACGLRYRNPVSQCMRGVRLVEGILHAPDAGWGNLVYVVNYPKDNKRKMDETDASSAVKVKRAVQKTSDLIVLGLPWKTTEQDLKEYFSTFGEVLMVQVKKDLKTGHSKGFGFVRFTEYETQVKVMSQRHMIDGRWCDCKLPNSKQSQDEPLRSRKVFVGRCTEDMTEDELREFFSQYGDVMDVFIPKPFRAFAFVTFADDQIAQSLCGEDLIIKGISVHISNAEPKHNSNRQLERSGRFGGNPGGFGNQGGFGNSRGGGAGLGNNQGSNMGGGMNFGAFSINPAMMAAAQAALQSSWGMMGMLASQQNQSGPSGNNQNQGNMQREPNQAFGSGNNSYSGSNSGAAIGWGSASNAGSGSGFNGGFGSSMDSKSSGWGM
# Experiment: RNA Bind-n-Seq with designed 260-mer pool; 25 mM Tris-HCl, 150 mM KCl, 3 mM MgCl2, BSA (printed 500 mg/mL), 20 units/mL SUPERase IN; pH not stated; 500 nM RNA pool, 1 h, 4 C; TDP-43 5, 50, 500 nM; high values mean tight binding
# Details: protein: recombinant; tags: SBP (GST cleaved off with PreScission; pGEX-GST-SBP)
# Method in brief: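 The incubation lasted 1 h at 4 °C and used 500 nM of an in vitro-transcribed 260-nt 3′ UTR oligo pool with recombinant SBP-tagged TDP-43 at 5, 50 or 500 nM immobilized on streptavidin beads. It took place in 25 mM Tris-HCl, 150 mM KCl, 3 mM MgCl2, BSA and SUPERase IN. Bound RNA was washed, eluted with biotin, converted to cDNA, PCR-amplified and sequenced to give R, each oligo's normalized abundance in the bound sample divided by that in input. Two independent protein batches provided the duplicates.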
row,Binder,binding signal
1,B1,0.252 R (bound/input frequency ratio)
2,B2,0.253 R (bound/input frequency ratio)
3,B3,0.902 R (bound/input frequency ratio)
4,B4,4.83 R (bound/input frequency ratio)
5,B5,2.94 R (bound/input frequency ratio)
6,B6,3.2 R (bound/input frequency ratio)
7,B7,3.69 R (bound/input frequency ratio)
8,B8,9.24 R (bound/input frequency ratio)
9,B9,6.55 R (bound/input frequency ratio)
10,B10,5.45 R (bound/input frequency ratio)
11,B11,6.94 R (bound/input frequency ratio)
12,B12,6.46 R (bound/input frequency ratio)
